# Data taken from PubChem BioAssay (NCATS).
# A number with no mark means an inactive call. Inconclusive results are not listed. Where a call stands in place of a potency, no number is given. Activity calls are given as the source filed them. Unless noted, the call rests on the fitted dose curve; in most records, active means well fitted curve in the direction sought with a large enough effect; inconclusive means small, poorly fitted or top-dose-only effect, or another doubt; inactive means no such curve, though single readings can be large; an effect the other way counts as inactive or inconclusive.
# Tests used:
# [1] = biological target: Cytochrome P450 2C9 (Homo sapiens) (UniProt P11712); assay: qHTS Assay for Inhibitors and Substrates of Cytochrome P450 2C9 (AID 883); further: nearly all actives have a fitted effect of over 60% in size; further: potency means the concentration at half of the fitted maximal effect
# Sequence of Cytochrome P450 2C9 (Homo sapiens) (P11712 whole entry, looked up): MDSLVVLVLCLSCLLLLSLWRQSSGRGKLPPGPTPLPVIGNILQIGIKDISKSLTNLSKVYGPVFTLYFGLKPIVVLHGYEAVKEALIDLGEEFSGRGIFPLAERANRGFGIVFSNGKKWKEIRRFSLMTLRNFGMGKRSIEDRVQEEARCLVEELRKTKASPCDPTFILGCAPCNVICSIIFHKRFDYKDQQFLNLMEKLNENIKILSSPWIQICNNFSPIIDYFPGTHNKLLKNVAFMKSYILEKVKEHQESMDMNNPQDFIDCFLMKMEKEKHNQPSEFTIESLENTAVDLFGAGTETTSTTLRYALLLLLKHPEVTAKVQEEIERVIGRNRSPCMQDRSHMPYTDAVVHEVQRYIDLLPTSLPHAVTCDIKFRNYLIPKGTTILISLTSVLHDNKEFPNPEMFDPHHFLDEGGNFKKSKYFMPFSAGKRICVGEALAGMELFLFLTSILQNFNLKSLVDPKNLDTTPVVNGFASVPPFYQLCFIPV
# Outline: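 10nM CYP2C9 + 100uM Luciferin-H (=KM), 25mM KPO4; cpd 10 min 37C; NADPH regen, 60 min 37C; stop/detect with P450 Glo-Buffer 20 min; luminescence. Norm. to 57uM sulphaphenazole as full inhibition.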
# [2] = biological target: Cytochrome P450 2D6 (Homo sapiens) (UniProt P10635); assay: qHTS Assay for Inhibitors and Substrates of Cytochrome P450 2D6 (AID 891); further: nearly all actives have a fitted effect of over 60% in size; further: potency means the concentration at half of the fitted maximal effect
# Sequence of Cytochrome P450 2D6 (Homo sapiens) (P10635 whole entry, looked up): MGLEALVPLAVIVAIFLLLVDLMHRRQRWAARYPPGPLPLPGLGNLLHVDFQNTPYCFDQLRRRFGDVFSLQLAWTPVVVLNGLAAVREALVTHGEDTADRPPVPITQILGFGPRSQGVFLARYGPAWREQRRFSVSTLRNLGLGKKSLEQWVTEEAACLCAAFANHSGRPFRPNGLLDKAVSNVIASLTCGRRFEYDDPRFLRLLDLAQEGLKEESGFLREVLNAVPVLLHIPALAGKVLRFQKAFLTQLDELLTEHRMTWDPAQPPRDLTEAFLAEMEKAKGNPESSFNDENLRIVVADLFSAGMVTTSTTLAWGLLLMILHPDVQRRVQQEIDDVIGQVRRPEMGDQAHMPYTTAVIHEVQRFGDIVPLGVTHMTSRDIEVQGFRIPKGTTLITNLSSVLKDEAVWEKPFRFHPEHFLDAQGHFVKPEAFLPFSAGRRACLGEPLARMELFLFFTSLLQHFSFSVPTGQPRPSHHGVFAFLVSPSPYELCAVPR
# Outline: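 Human CYP2D6 (5 nM) with 30 uM Luciferin-ME EGE (at Km) in 100 mM KPO4, compound preincubated 10 min, then NADPH regeneration system for 60 min at room temperature. Luciferin read by luminescence; normalized to 1.43 uM quinidine.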
# [3] = biological target: DNA dC->dU-editing enzyme APOBEC-3G (Homo sapiens) (UniProt Q9HC16); assay: qHTS for inhibitors of Vif-A3G interactions: Validation (AID 588379)
# Sequence of DNA dC->dU-editing enzyme APOBEC-3G (Homo sapiens) (Q9HC16 whole entry, looked up): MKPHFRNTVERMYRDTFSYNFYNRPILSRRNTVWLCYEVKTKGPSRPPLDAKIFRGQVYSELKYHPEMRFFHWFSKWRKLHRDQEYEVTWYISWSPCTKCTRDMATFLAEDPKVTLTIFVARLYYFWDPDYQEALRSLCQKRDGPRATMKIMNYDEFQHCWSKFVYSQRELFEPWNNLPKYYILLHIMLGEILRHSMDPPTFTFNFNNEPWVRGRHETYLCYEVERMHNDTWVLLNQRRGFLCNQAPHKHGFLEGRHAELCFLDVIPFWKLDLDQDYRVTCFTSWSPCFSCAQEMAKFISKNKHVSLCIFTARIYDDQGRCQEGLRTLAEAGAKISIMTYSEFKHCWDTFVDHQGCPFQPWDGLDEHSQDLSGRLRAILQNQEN
# Outline: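 HeLa cells stably expressing Vif and A3G-eYFP, 700 cells/well, incubated overnight at 37 deg C, then exposed to compound overnight at 37 deg C. Inhibition of Vif-mediated degradation read as increased yellow fluorescence (Ex 488/Em 500-530) by laser-scanning cytometry.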
# [4] = biological target: ATP-dependent 6-phosphofructokinase (Trypanosoma brucei brucei) (UniProt O15648); assay: qHTS Assay to Find Inhibitors of T. brucei phosphofructokinase: hit validation (AID 492961)
# Sequence of ATP-dependent 6-phosphofructokinase (Trypanosoma brucei brucei) (O15648 whole entry, looked up): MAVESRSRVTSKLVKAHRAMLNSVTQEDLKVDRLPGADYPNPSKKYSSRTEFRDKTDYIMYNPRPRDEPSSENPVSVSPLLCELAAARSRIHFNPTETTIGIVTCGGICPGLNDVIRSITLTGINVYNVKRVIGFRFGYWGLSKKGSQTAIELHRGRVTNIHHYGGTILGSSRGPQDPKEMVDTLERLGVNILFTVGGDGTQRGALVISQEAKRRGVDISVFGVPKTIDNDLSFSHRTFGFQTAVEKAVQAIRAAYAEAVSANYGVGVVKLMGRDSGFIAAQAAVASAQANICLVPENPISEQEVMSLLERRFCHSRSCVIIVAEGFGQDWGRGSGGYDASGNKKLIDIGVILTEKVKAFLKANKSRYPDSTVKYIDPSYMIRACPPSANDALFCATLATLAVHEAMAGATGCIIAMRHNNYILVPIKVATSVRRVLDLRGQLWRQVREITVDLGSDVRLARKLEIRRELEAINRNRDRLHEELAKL
# Outline: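 Luminescence from ADP-Glo reports ADP generated as T. brucei PFK (1.25 nM) phosphorylates 0.5 mM fructose-6-phosphate using 0.1 mM ATP. Reactions ran 45 min at room temperature, pH 8.0.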
# [5] = NCATS anti-infectives library activity on the primary C. elegans qHTS viability assay (AID 1745855; calls by dose curve; further: potency means the concentration at half of the fitted maximal effect); settings: C. elegans worm area imaging, day 7
# Outline: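 Viability is taken from GFP fluorescence of PE254-GFP-FLuc C. elegans imaged by laser cytometry over 7 days. Ten L1 worms per well grow at 21 °C on TOP10 E. coli capsules with titrated compound; levamisole marks toxicity.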
# [6] = qHTS profiling for inhibitors of Plasmodium falciparum proliferation (AID 504749); further: potency means the concentration at half of the fitted maximal effect; nearly all actives have a fitted effect of over 60% in size; settings: P. falciparum in erythrocytes, SYBR Green DNA, 72 h
# Outline: (§1)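 Readout was DNA-dye fluorescence from lysed cultures, ex 485/em 535 nm. Parasitized red cells had grown 72 h with compound; data scaled between 0.29 uM artemisinin and DMSO wells and corrected using vehicle-only plates.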
# AS120 = assay: as above; settings: P. falciparum in erythrocytes, SYBR Green DNA, 72 h; series mostly up to 28.7 µM
# Outline: as §1
# ATS189 = assay: as above; settings: P. falciparum in erythrocytes, SYBR Green DNA, 72 h; series mostly up to 12.8 µM
# Outline: as §1
# CP203 = assay: as above; settings: P. falciparum in erythrocytes, SYBR Green DNA, 72 h; series mostly up to 12.8 µM
# Outline: as §1
# CP291 = assay: as above; settings: P. falciparum in erythrocytes, SYBR Green DNA, 72 h; series mostly up to 12.8 µM
# Outline: as §1
# DFO2036 = assay: as above; settings: P. falciparum in erythrocytes, SYBR Green DNA, 72 h; series mostly up to 12.8 µM
# Outline: as §1
# TAB113 = assay: as above; settings: P. falciparum in erythrocytes, SYBR Green DNA, 72 h; series mostly up to 12.8 µM
# Outline: as §1
# [7] = qHTS Assay for Modulators of Human Peripheral Myelin Protein 22 (PMP22) Expression/Activity (AID 1967; active means well fitted curve in the direction sought with a large enough effect in the signal ratio; the % refers to the signal ratio)
# Outline: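 Mouse MSC80 Schwann cells carrying Pmp22 promoter–green click beetle luciferase plus EF-alpha–red luciferase control, dosed 24 h at 37 °C. Dual-filter luminescence, overlap-corrected; %Activity from green/red ratio normalised to untreated cells, concentration-response curves fitted.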
# [8] = biological target: RecQ-like DNA helicase BLM (Homo sapiens) (UniProt P54132); assay: qHTS Validation Assay for Inhibitors of Bloom's syndrome helicase (BLM) (AID 2364)
# Sequence of RecQ-like DNA helicase BLM (Homo sapiens) (P54132 whole entry, looked up): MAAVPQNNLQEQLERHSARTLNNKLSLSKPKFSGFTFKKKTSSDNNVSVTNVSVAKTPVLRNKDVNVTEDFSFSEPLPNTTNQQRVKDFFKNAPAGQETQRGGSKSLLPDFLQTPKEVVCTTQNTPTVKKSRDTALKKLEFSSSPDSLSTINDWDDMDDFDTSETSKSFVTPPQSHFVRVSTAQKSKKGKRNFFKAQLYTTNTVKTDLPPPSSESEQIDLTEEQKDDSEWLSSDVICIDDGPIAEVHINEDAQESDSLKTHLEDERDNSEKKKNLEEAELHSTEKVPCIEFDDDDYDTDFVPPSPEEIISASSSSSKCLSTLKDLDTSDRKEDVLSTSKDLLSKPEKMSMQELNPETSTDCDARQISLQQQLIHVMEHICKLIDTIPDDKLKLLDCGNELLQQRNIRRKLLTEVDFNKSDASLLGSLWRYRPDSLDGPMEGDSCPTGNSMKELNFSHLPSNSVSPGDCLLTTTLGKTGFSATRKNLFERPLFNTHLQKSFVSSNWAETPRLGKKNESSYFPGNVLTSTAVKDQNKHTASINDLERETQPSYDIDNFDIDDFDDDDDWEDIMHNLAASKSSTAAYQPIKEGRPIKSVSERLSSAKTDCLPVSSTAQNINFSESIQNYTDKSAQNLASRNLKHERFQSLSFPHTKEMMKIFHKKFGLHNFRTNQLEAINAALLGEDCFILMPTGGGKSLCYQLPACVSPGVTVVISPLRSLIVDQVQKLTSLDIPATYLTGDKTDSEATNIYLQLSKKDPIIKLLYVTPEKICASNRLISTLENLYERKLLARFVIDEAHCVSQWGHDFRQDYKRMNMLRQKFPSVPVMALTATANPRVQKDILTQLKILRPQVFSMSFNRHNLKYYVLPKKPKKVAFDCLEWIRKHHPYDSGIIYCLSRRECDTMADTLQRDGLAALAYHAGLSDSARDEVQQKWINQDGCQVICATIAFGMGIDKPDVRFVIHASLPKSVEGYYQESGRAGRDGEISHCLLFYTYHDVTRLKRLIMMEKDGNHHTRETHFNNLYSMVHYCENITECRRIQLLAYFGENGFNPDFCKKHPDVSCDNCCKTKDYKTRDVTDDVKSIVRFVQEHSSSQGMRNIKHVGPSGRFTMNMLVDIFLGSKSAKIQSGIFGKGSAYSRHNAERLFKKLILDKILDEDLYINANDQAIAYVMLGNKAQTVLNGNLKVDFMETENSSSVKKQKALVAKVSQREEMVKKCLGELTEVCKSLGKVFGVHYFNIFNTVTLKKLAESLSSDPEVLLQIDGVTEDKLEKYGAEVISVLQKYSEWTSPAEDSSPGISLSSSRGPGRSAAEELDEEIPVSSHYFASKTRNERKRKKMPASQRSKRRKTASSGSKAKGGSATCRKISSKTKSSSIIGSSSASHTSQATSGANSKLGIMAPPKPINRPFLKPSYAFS
# Outline: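 50 nM BLM preincubated 15 min at room temperature with compound in pH 8.0 Tris buffer containing 2.5 ug/ml poly(dI-dC); started with 200 nM TAMRA/BHQ-2 forked duplex and 2 mM ATP (final). Unwinding read as TAMRA fluorescence increase, two reads 2 h apart.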
# [9] = Validation screen for small molecules that induce DNA re-replication in SW480 colon adenocarcinoma cells (AID 504364)
# Outline: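 SW480 cells seeded at 250 per well were exposed to compound or DMSO for 48 hr at 37 C, 5% CO2, then stained with Hoechst for 40 min. DNA content per nucleus was imaged (405 nm ex, 500-530 nm em).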
# [10] = qHTS for differential inhibitors of proliferation of Plasmodium falciparum line 7G8 (AID 1815);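 further: potency means the concentration at half of the fitted maximal effect; parasite growth measured after three days of incubation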
# [11] = qHTS for differential inhibitors of proliferation of Plasmodium falciparum line GB4 (AID 1816); settings: Potency: Plasmodium falciparum GB4 proliferation inhibition;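 further: potency means the concentration at half of the fitted maximal effect; parasite growth measured after 72 h incubation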
# [12] = qHTS for differential inhibitors of proliferation of Plasmodium falciparum line D10 (AID 1877);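 further: potency means the concentration at half of the fitted maximal effect; parasites grown with compound for 72 h before DNA staining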
# [13] = NCATS anti-infectives library activity on HEK293 viability as a counter-qHTS vs the C. elegans viability qHTS (AID 1745854)
# Outline: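 HEK293 cells, 1500 per well, exposed 24 hr at 37C in 5% CO2 to compounds in a 1:5 titration, up to 41.7 uM final. Viability read as CellTiter-Glo luminescence after 10 min at room temperature.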
# [14] = biological target: Endonuclease 4 (Escherichia coli (strain K12)) (UniProt P0A6C1); assay: Counterscreen for APE1 Inhibitors: qHTS Validation Assay for Inhibitors of Endonuclease IV (AID 1708)
# Outline: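 Cleavage of a quenched abasic-site DNA duplex (50 nM, 5'-TAMRA, 3'-BHQ-2) by 2 nM enzyme is followed as fluorescence increase. Compounds are preincubated with enzyme 15 min at room temperature before substrate addition.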
smiles,measurement,setting,value
COc1ccc2[nH]cc(CCNc3ncnc4ccc(-c5ccccc5C#N)cc34)c2c1,Potency,[1],0.316 µM (active)
same,Potency,[2],7.94 µM (active)
COc1ccc2c(c1)[C@@]1(C)CCC[C@](C)(CO)C1CC2 (stereo not given in full),outcome,[3],inactive
COc1cccc(-c2cncnc2NCc2ccc(OC)cc2OC)c1,Potency,[2],7.94 µM (active)
N#C/C(=C\c1ccc(O)c(O)c1)C(=O)NCCCCc1ccccc1,outcome,[3],inactive
COc1ccccc1CNc1ncnc2ccc(-c3cccnc3)cc12,Potency,[2],5.01 µM (active)
Cc1cc(/C=C\c2ccc3cc(N(C)C)ccc3[n+]2C)c(C)n1-c1ccccc1,outcome,[4],inactive
same,Potency,[5],29 µM (active)
same,Potency,[6]; parasite line A,1.58 µM (active)
same,Potency,[6]; parasite line B,1.58 µM (active)
same,Potency,AS120,3.16 µM (active)
same,Potency,ATS189,3.16 µM (active)
same,Potency,CP203,2.28 µM (active)
same,Potency,CP291,3.61 µM (active)
same,Potency,DFO2036,1.78 µM (active)
same,Potency,TAB113,1.78 µM (active)
Nc1ncnc2c1ncn2[C@@H]1O[C@H](COP(=O)(O)OP(=O)(O)OP(=O)(O)OP(=O)(O)OC[C@@H]2O[C@H](n3cnc4c(N)ncnc43)[C@@H](O)[C@@H]2O)[C@H](O)[C@H]1O,outcome,[7],inactive
same,outcome,[8],inactive
same,outcome,[9],inactive
CN1CCN(c2ncc3nc(-c4cccc(C#N)c4)c(=O)n(C[C@H]4CCCO4)c3n2)CC1,Potency,[2],inactive
NC(=NCc1ccc(Cl)c(Cl)c1)NC(=O)c1nc(Cl)c(N)nc1N,Potency,[10],0.562 µM (active)
same,Potency,[11],0.891 µM (active)
same,Potency,[12],0.398 µM (active)
same,outcome,[8],inactive
COc1cc2c3cc1Oc1c(OC)c(OC)cc4c1[C@@H](Cc1ccc(O)c(c1)Oc1ccc(cc1)C[C@@H]3N(C)CC2)N(C)CC4,Potency,[1],inactive
same,Potency,[2],inactive
same,outcome,[3],inactive
same,outcome,[13],inactive
COc1ccc(-c2cc(=O)c3c(OC)c(OC)c(OC)c(OC)c3o2)cc1OC,outcome,[13],inactive
CC1(C)[C@@H](O)CC[C@]2(C)C3C(=O)C=C4C5C[C@@](C)(C(=O)O)CC[C@]5(C)CC[C@@]4(C)[C@]3(C)CC[C@@H]12 (stereo not given in full),outcome,[3],inactive
COc1ccc(/C=C/C(=O)O)cc1OC,outcome,[13],inactive
Nc1ncnc2c1nc(Br)n2C1O[C@H]2COP(=O)(O)O[C@@H]2C1O (stereo not given in full),outcome,[14],inactive
same,Potency,[11],12.6 µM (active)
same,outcome,[8],inactive
same,outcome,[9],inactive
